The list is not random: actives were taken first. Their share in the collection is about 11%.
L3MBTL1 inh: qHTS Assay for the Inhibitors of L3MBTL1 | hit rate 0.66% among 230,000 | Lethal(3)malignant brain tumor-like protein 1 (Homo sapiens), Q9Y468 | Potency, µM (doses to about 57.1 µM), without a hit: at the top dose activity, negative = inhibition, most hits filed as inhibitors | AlphaScreen L3MBTL1–H3K9me1 peptide binding; note: % is set by controls: 0 for no effect and ±100 for the full control effect; nearly all actives have a fitted effect of over 60% in size
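L3MBTL1 (50 nM) pre-complexed 30 min with biotinylated H3(1-15)K9me1 peptide (75 nM), then compounds added for 30 min at room temperature; AlphaScreen streptavidin donor/nickel chelate acceptor beads (10 ug/mL final) read after 30 min dark incubation.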
BAZ2B inh: qHTS Assay for Inhibitors of BAZ2B. Bromodomain adjacent to zinc finger domain protein 2B (Homo sapiens), Q9UIF8. Potency, µM (series often up to 114 µM), for the others: at the highest dose activity change, negative = inhibition, hits mostly inhibitors. AlphaScreen BAZ2B-H3K14Ac peptide displacement. hit rate 4.4% among 360,000. AID 504333, 2011; note: % is set by controls: 0 for no effect and ±100 for the full control effect; nearly all actives have a fitted effect of over 60% in size
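BAZ2B 50 nM plus b-H3(5-23)K14Ac 50 nM, PBS pH 7.4/0.01% Tween-20, 30 min RT; compound added (max 110 uM), 30 min RT; streptavidin donor/Ni-chelate acceptor beads 10 ug/mL final, 20 min dark; AlphaScreen read.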
HP1b binding inh: HTS for Inhibitors of HP1-beta Chromodomain Interactions with Methylated Histone Tails | hit rate 0.56% among 390,000 | Potency, µM (doses to about 114 µM), inactives show at the top dose activity change, negative = inhibition, most hits filed as inhibitors | Chromobox protein homolog 1 (Homo sapiens), P83916 | AlphaScreen HP1-beta / biotin-H3K9me3 peptide binding; note: nearly all actives have a fitted effect of over 70% in size
Target sequence (P83916 whole entry, looked up): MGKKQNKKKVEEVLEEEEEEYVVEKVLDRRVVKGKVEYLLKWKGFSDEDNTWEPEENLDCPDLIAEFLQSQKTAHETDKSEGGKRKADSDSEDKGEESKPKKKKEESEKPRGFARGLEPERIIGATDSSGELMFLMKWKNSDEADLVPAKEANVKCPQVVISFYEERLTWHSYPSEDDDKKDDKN
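AlphaScreen: HP1-beta (50 nM) preformed 30 min with biotin-H3(1-18)K9me3 peptide (50 nM) in PBS pH 7.4, 0.01% Tween-20. Compound added for 30 min at RT, then streptavidin donor/nickel chelate acceptor beads (10 ug/mL) for 30 min.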
G9a inh: qHTS Assay for Inhibitors of Histone Lysine Methyltransferase G9a. Histone-lysine N-methyltransferase EHMT2 (Homo sapiens), Q96KQ7. G9a H3K9 monomethylation, AlphaScreen, 2 h. Potency, µM (highest dose often 102 µM), for inactives: at the highest dose activity, negative = inhibition, actives largely listed as inhibitors. hit rate 8.8% among 350,000; note: % is set by controls: 0 for no effect and ±100 for the full control effect; nearly all actives have a fitted effect of over 75% in size
Target sequence (Q96KQ7 913-1193 limits assumed): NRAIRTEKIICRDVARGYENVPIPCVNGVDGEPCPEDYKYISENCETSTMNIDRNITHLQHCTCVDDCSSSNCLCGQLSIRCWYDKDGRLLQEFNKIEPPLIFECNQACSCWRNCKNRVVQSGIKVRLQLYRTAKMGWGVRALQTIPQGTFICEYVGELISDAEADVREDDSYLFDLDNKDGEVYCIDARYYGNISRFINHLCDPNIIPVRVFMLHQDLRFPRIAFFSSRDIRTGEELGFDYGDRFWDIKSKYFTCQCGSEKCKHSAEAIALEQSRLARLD
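Step 1: enzyme (final 20 nM) with compound, 15 min RT. Step 2: substrate peptide 500 nM and SAM 20 uM, 2 h RT. Step 3: anti-H3K9me1 antibody and AlphaScreen beads, 10 min, then plate read.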
JMJD2A Tudor inh: qHTS Assay for Inhibitors of JMJD2A-Tudor Domain | Lysine-specific demethylase 4A (Homo sapiens), O75164 | AlphaScreen JMJD2A-Tudor / H3K4me3 peptide binding | Potency, µM (series often up to 114 µM), inactives show top-dose activity change, negative = inhibition, usual class: inhibitors | hit rate 4.4% among 390,000 | AID 504339, 2011; note: % is set by controls: 0 for no effect and ±100 for the full control effect; nearly all actives have a fitted effect of over 50% in size
* = called active by the depositor; [ ] = dose if it differs, or a comment. Calls come from the whole dose curve; as a rule, active = well fitted inhibition curve with a large enough effect; inconclusive = small, poorly fitted or top-dose-only effect; inactive = no such curve, though single readings can be large or run the other way. Potency is the fitted concentration of half-maximal effect.

Screening O=c1c2ccccc2nc(-c2ccc([N+](=O)[O-])cc2)n1O returned L3MBTL1 inh 2%, BAZ2B inh inconclusive, HP1b binding inh 4%, G9a inh -2% and JMJD2A Tudor inh inconclusive.
CS(=O)(=O)c1ccccc1C(=O)Nc1cc2c(cc1C(=O)O)OCCCO2 was read as BAZ2B inh 3%, HP1b binding inh 20%[57 µM], G9a inh 50µM* and JMJD2A Tudor inh -30%.
Screening COc1ccc2c(Sc3ccc(Cl)cc3)c(C(=O)N3CCCCC3)[nH]c2c1 returned BAZ2B inh -30%, HP1b binding inh 11%, G9a inh inconclusive and JMJD2A Tudor inh inconclusive.
Fc1ccccc1CN1CCCCCCC1 was read as BAZ2B inh 50µM*, HP1b binding inh inconclusive, G9a inh -50%[12.7 µM] and JMJD2A Tudor inh 4µM*.
`C[C@@H]1O[C@@H](O[C@@H]2[C@@H](O)[C@H](OCCc3ccc(O)c(O)c3)O[C@H](CO)[C@H]2OC(=O)/C=C/c2ccc(O)c(O)c2)[C@H](O)[C@H](O)[C@H]1O` gave L3MBTL1 inh inconclusive, HP1b binding inh inconclusive and JMJD2A Tudor inh 18µM*.
`CCCCNC(=O)c1ccc(Cn2c(=S)[nH]c3c([nH]c4ccc(OC)cc43)c2=O)cc1` gave L3MBTL1 inh 2%, BAZ2B inh -5%, HP1b binding inh 16%, G9a inh -19% and JMJD2A Tudor inh -32%.
Screening COc1ccc(/C=N\Nc2ccc([N+](=O)[O-])cc2[N+](=O)[O-])c(C(=O)O)c1OC returned L3MBTL1 inh -24%, BAZ2B inh -38%, HP1b binding inh inconclusive, G9a inh 25µM* and JMJD2A Tudor inh 50µM*.
CC(C)N1CCc2c(sc(NC(=O)c3ccco3)c2C(N)=O)C1 was read as BAZ2B inh -4%, HP1b binding inh 26% and JMJD2A Tudor inh -12%.
Screening COc1ccccc1C(=O)C1Nc2ccccc2-c2nnc(SC)nc2O1 (stereo not drawn) returned L3MBTL1 inh 9%, BAZ2B inh 2%, HP1b binding inh -4%, G9a inh 7.1µM* and JMJD2A Tudor inh -35%.
O=C(NCCCn1ccnc1)C(=O)NCC1OCCN1S(=O)(=O)c1ccc(F)cc1 (stereo not drawn) was read as L3MBTL1 inh inconclusive, BAZ2B inh 6.3µM*, HP1b binding inh 28%, G9a inh 19% and JMJD2A Tudor inh 56µM*.
O=C(c1ccco1)N1CCC2(CC1)CN(c1cccc(-c3ccccc3)c1)C2 was read as G9a inh 31%[12.7 µM].
Screening COC(=O)c1ccc(NC(=O)C2CCCO2)cc1 (stereo not drawn) returned L3MBTL1 inh 6%, BAZ2B inh 14%, HP1b binding inh 23%, G9a inh -13% and JMJD2A Tudor inh -13%.
For Cc1ccc(NS(=O)(=O)c2cnc(N)nc2)c(C)c1 the results were BAZ2B inh 0%, HP1b binding inh 9%[57 µM], G9a inh -6%[59 µM] and JMJD2A Tudor inh -14%.
`CC(C)(C)C(=O)CN1CCN(C2c3ccccc3-c3ccccc32)CC1` gave BAZ2B inh -5%, HP1b binding inh 23%, G9a inh 50µM* and JMJD2A Tudor inh -7%.
Screening CN(C)c1ccc(C2SCCN2C(=O)c2ccc([N+](=O)[O-])cc2)cc1 (stereo not drawn) returned L3MBTL1 inh -18%, BAZ2B inh 45µM*, HP1b binding inh inconclusive, G9a inh inconclusive and JMJD2A Tudor inh inconclusive.
Screening O=C(COC(=O)c1ccc2ncsc2c1)NC(=O)NCc1ccccc1 returned BAZ2B inh -19%, HP1b binding inh 2%, G9a inh -8% and JMJD2A Tudor inh -16%.
`COc1ccccc1NC(=O)c1cc(S(=O)(=O)NCCC2=CCCCC2)ccc1F` gave BAZ2B inh 8%, HP1b binding inh 43%, G9a inh 2%[59 µM] and JMJD2A Tudor inh -6%.

Screens as filed in PubChem.
